Screens: PubChem, ICCB-Longwood Screening Facility, Harvard Medical School
Only some compounds are listed: those with a hit (about 1.4% of all), similar ones and a draw of the others.
MbtI inh = blocks the Mycobacterium tuberculosis siderophore enzyme MbtI | P9WFX0 | purified MbtI enzyme, fluorescence intensity read-out | AID 493033 | 0.89% of 100,000 active | inhibition, % (concentration not given with the values); in the data active means inhibition mostly above about 56%, no sharp cut-off; inactive means mostly below about 77%
MenB inh = blocks the Mycobacterium tuberculosis MenB enzyme; MenB enzyme assay, absorbance read-out; 0.43% of 100,000 active; inhibition, % (test concentration not listed); in the data active means inhibition above about 21%, passing the limit was not always enough
Target sequence (P9WNP5 whole entry, looked up): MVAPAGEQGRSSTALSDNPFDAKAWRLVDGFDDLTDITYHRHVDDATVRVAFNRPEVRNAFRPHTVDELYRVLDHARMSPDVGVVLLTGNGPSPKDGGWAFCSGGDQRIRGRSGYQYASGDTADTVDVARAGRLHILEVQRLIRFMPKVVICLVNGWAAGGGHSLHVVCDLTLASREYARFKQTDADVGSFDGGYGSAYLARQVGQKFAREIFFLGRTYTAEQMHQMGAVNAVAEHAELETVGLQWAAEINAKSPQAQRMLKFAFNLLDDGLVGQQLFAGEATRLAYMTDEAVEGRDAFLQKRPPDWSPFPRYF
Polio RdRp inh = poliovirus RNA polymerase inhibition; % elongation, % (compound at 16.7 µg/mL); P03300; AID 588519; poliovirus polymerase elongation, fluorescence polarization; active compounds read low; 0.66% of 150,000 active; in the data active means % elongation below about 90%
AID504770 = growth inhibitors of E. coli YBA685 in a screen for V. cholerae RctB (chromosome II replication) inhibitors; E. coli YBA685 rctB-dependent plasmid, OD600 growth, 3 h; active compounds read low; z-score (test concentration not listed); 0.27% of 130,000 active; AID 504770; in the data active means z-score below about -2, passing the limit was not always enough
Hits are given with their value; - = inactive; . = not tested or not shown; ! = a repeat was not active.

SMILES	MbtI inh	MenB inh	Polio RdRp inh	AID504770
COc1cccc(C(O)C(F)(F)F)c1 (stereo not drawn)	-	28.8	-	-
COc1cccc(C2=NN(C(=O)c3ccccc3Cl)C(c3ccco3)C2)c1 (stereo not drawn)	-	-	-	-
Cc1nc(Cc2nnc(SCc3cn4cccc(C)c4n3)o2)cs1	-	-	-	-
C1=NC(Cc2cccc3ccccc23)NC1 (stereo not drawn)	.	-	-	-
Clc1cccc(Cl)c1Cn1nnc(N2CCCCC2)n1	.	.	.	-
CC1Sc2nnc(C(C)(C)C)n2N=C1c1ccc(Cl)cc1 (stereo not drawn)	-	-	76.0	-
COc1cccc(C(=O)SC2=NCCS2)c1	.	.	.	-
NS(=O)(=O)c1cccc(S(=O)(=O)c2ccc(Cl)c(Cl)c2)c1	67.0	-	-	-
Cc1cc(C)c(C#N)c(SCC(=O)Nc2ccccc2C#N)n1	.	.	-	.
CCc1cccc2c1=NC(=O)C=2c1c(C)[nH]n(-c2ccccc2)c1=O	85	-	-	-
C[CH2][Hg][S]c1ccccc1C(=O)O	-	-	-	-5.4
CC(C)NC(=O)c1ccc(-c2ccc(F)cc2)o1	-	30.3	-	-
O=C(c1ccccc1)c1ccccc1NC(=O)c1ccccc1C(=O)O	.	.	-	.
C=CCn1c(C(C)Oc2ccc(Cl)cc2Cl)n[nH]c1=S (stereo not drawn)	-	-	-	-
COC(CNC(=O)c1c[nH]c2ccc(S(=O)(=O)N3CCC(C)CC3)cc2c1=O)OC	-	-	-	-
COc1ccc(S(=O)(=O)N2CCc3ccccc32)cc1C(=O)N1CCC(C)CC1	-	-	-	-
S=c1[nH]nc(NCCc2ccc(Cl)cc2)s1	.	.	.	-
O=S(N=C(c1ccccc1)c1ccccc1)c1ccccc1 (stereo not drawn)	68	-	-	-
Cc1c2cnn(-c3ccccc3)c(=O)c2c(C)n1CCCC(=O)Nc1cccc(F)c1	.	.	82.0	.
O=C(/C=C(\O)c1ccc(Cl)cc1)C(F)(F)F	-	-	-	-4.3
O=c1[nH]nc(SCc2cn3ccccc3n2)c(=O)[nH]1	-	-	32.0	-
CCCOc1ccccc1NC(=O)/C=C/C(N)=O	100	.	-	-
CN1C(=O)/C(=C/c2ccc(I)o2)C(=O)NC1=S	82.9	-	-	-
N#CCn1c(CSc2n[nH]c(N)n2)nc2ccccc2c1=O	-	-	-	-
Cc1ccc(CSc2nnc(-n3c(=O)c(C#N)cc4c(=O)n5cccc(C)c5nc43)s2)cc1	.	.	-	.
SMILES	MbtI inh	MenB inh	Polio RdRp inh	AID504770
O=S1(=O)CCC(NC(=S)SCc2ccccc2)C1 (stereo not drawn)	.	.	.	-3.75
CCOC(=O)CSc1nn(C)c(=S)s1	-	.	.	-
O=C(Cc1n[nH]c(=O)c2ccccc12)NCc1ccccc1	-	-	-	-
Cc1cc(C)cc(NC(=O)C2CCN(S(=O)(=O)c3cn(C)cn3)CC2)c1	.	.	-	.
Cc1ccc(Nc2nnns2)cc1C	60	-	-	-
O=C(O)c1ccccc1-c1ccc(-c2cc(C(=O)O)c3cc(F)ccc3n2)o1	-	-	-	-2.7
O=S(=O)(c1ccc(I)cc1)N1CCCCCC1	-	-	-	-
CC1(C)CC(=O)C(C(NC(=O)c2ccccc2)(C(F)(F)F)C(F)(F)F)=C(O)C1	-	-	-	-
Nc1nonc1C(=O)NCCN=Cc1ccccc1O	-	-	-	-
O=S1(=O)CCC(NC(=S)S)C1 (stereo not drawn)	95.6	.	-	-
CC1(C)CC(=O)C2=C(C1)N=C1c3ccccc3C(=O)C1C2c1ccc(O)c(O)c1 (stereo not drawn)	85	.	.	-
O=C(O)C1(c2ccccc2)CCC(Nc2ccccc2)C1 (stereo not drawn)	.	-	69.0	-
S=C(S)N1CCCC1	95.7	-	-	-3.45
CCCCn1c(=O)[nH][nH]c1=S	78	-	-	-
COCCn1c(C)cc(/C=N/n2c(C)nc3ccccc3c2=O)c1C	-	-	-	-
CCC(C)CCCNc1n[nH]c(=S)s1 (stereo not drawn)	98.2	-	-	-
c1cncc(CSc2ccc3nnc(-c4cccnc4)n3n2)c1	-	-	-	-
C=C1c2cccc(O)c2C(O)=C2C(=O)C3(O)C(O)=C(C(N)=O)C(=O)C(N(C)C)C3C(O)C12 (stereo not drawn)	-	-	-	-6.9
O=c1c2c(-c3cccs3)csc2[nH]c(=S)n1-c1ccccc1	99.3!	-	83.0!	-
CCOC(=O)C(C#N)C(=O)c1ccc(N)cc1 (stereo not drawn)	.	-	80.0	-
O=C(NC1(C(F)(F)F)Oc2ccc(Cl)cc2O1)N1CCCCC1 (stereo not drawn)	-	.	.	.
Cn1c(=O)n(C)c2cc(Nc3cc(SCc4ccccc4)ncn3)ccc21	-	-	-	-
COC(=O)c1cc(C)sc1N	95	-	-	-
Cc1ccc(S(=O)(=O)c2[nH]c(=S)sc2N2CCOCC2)cc1	93	-	.	-
O=C(Nc1ccccc1C(=O)O)c1ccccc1	55.5	.	.	-
SMILES	MbtI inh	MenB inh	Polio RdRp inh	AID504770
Cc1ccc(C)c(NC(=O)c2ccc3c(O)c(S(=O)(=O)c4ccc(Cl)cc4)c(=O)[nH]c3c2)c1	.	.	-	.
CCOC(=O)/C(C#N)=C/Nc1nc(C)cs1	-	-	-	-
CC1CCCC(C)N1C(=O)COc1ccc(-c2nnco2)cc1 (stereo not drawn)	-	-	-	-
Cc1cc(C(C)(C)CC(C)(C)C)ccc1OCCOCC[N+](C)(C)Cc1ccccc1	-	-	94.0!	-
CNC(=O)C1c2ccccc2Oc2ccccc21	-	-	-	-
CN1CCC2(CC1)N=C(c1ccccc1)C(=S)N2	-	-	-	-
CN(C)CCCNCc1cccn1C	-	-	85	-
O=C1N=C(N2CCCCC2)S/C1=C\c1cccs1	.	-	-	-
N#Cc1ccc(CNC(=O)Nc2ccccc2)cc1	-	-	-	-
COC(=O)c1c(-c2cccs2)csc1NC(=O)COc1ccc(C(C)(C)C)cc1	.	.	80	.
CC(=O)c1ccc(S(=O)(=O)Nc2cccc(-c3ccc(N4CCCC4)nn3)c2)cc1	.	.	-	.
O=C(OCc1ccc(Br)cc1)c1cccnc1	.	-	-	-
CC1(C)CC(=O)C(C2(O)C(=O)c3ccccc3C2=O)C(=O)C1	-	.	.	-
C1CCC(N2CCN(C3CCCC3)CC2)C1	-	32	-	-
O=C(O)c1nccnc1C(=O)Nc1ccc(N2CCOCC2)cc1	-	-	-	-
[N-]=C=C1C(=O)N(CCc2ccccc2)C(=O)[C@H]([n+]2ccccc2)[C@H]1c1ccc(Cl)cc1	.	-	69.0	-
c1ccc(-c2nc(N3CCCCC3)c3ccccc3n2)cc1	-	33	-	-
Cc1ccc(Cl)cc1NC(=O)Cn1c(=O)c(CNc2ccccc2)cc2cc3c(cc21)OCCO3	.	.	-	.
CCOc1ccccc1NC(=O)C1CCN(S(=O)(=O)c2ccc3c(c2)CC(C)N3C(C)=O)CC1 (stereo not drawn)	.	.	-	.
O=C1C=CC(=O)N1c1ccccc1OC(F)(F)F	.	.	.	-
O=C1COc2ccc(C(=O)CSC(=S)N3CCCC3)cc2N1	-	-	81	-
O=C(Nc1ccc(N2C(=O)C=CC2=O)cc1Cl)c1ccco1	96.2	-	-	-
O=C(/C=C(\O)c1ccccc1)C(F)(F)C(F)F	-	-	-	-3.45
O=C(CSc1ccccn1)c1ccc(F)cc1	86.0	-	-	-
COc1ccccc1-n1c(C)nc(=O)c(-c2ccccc2)c1C	-	-	-	-
O=C(COc1ccccc1)c1ccc(O)c(O)c1O	94	-	-	-
COC(=O)c1c(NC(=O)CCCOc2ccc(C)cc2)sc2c1CCCC2	.	.	-	.
